In the library only some 1.1% were active in any assay of this set; here they are far more common.
Casp6 inh: human caspase-6 inhibitors, primary screen, biochemical, VEID-R110 fluorescence, single point, set 2 | purified caspase-6, Z-VEID-R110 cleavage fluorescence | inhibition, % at 12.5 µM | AID 686996, 2013 | 350,000 compounds, 0.53% hits;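 active means mean inhibition across replicates at least about 35%, with every replicate also reaching that limit, limit read from the data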;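 further: 0% = median of neutral control wells and 100% = no fluorescence left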
N-glyco inh: increase of ERlucT glycosylation luciferase signal, primary screen, N-linked glycosylation inhibitor project, D54 ERlucT cells, luminescence, set 2; D54 ERlucT glycosylation luciferase reporter, 24 h; percent of 100 nM tunicamycin response; reporter increase, % at 12.5 µM; 360,000 compounds, 0.23% hits; AID 588692, 2011;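 active means mean luciferase reporter signal, scaled so untreated is 0 and the glycosylation-blocking control 100, at or above a set limit in every replicate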;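 further: luciferase carries N-glycosylation sites so blocking glycosylation raises the light; 0% = median of neutral control wells and 100% = median of 100 nM tunicamycin wells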
Keap1 Nrf2 FP: Keap1-Nrf2 protein-protein interaction inhibitors, primary screen, biochemical, fluorescence polarization, single point; AID 504523, 2011; inhibition, % at 9.4 µM; Kelch-like ECH-associated protein 1 (Homo sapiens), Q14145; Keap1 Kelch-Nrf2 peptide fluorescence polarization, 1536-well; 340,000 compounds, 0.15% hits; in the data active means inhibition above about 12%;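 further: human Keap1 Kelch domain with fluorescein labeled Nrf2 9mer peptide probe; 0% = neutral control wells and 100% = peptide positive control; higher means more block of Keap1 binding to Nrf2 peptide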
C-LANA FP: inhibitors of KSHV C-LANA binding to DNA, primary screen, biochemical, fluorescence polarization, FAM-LBS DNA, MBP-C-LANA, single point. inhibition, % at 9 µM. 340,000 compounds, 0.078% hits. Kaposi's sarcoma herpesvirus LANA C-terminal domain (residues 932-1162) DNA binding;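 active means highest replicate inhibition at or above 60% at 9 µM, even if other replicates fall short; inactive means all replicates below 60% inhibition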;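 further: 0% = neutral control wells and 100% = 4 µM acridine orange control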
NSD2 inh: NSD2 histone methyltransferase inhibitors, primary screen, biochemical, AlphaScreen, single concentration, set 2. Histone-lysine N-methyltransferase NSD2 (Homo sapiens), O96028. NSD2 peptide methylation, 120 min. inhibition, % at 12.5 µM. 310,000 compounds, 0.54% hits. AID 743445, 2014; in the data active means inhibition above about 50%
Target sequence (O96028 whole entry, looked up): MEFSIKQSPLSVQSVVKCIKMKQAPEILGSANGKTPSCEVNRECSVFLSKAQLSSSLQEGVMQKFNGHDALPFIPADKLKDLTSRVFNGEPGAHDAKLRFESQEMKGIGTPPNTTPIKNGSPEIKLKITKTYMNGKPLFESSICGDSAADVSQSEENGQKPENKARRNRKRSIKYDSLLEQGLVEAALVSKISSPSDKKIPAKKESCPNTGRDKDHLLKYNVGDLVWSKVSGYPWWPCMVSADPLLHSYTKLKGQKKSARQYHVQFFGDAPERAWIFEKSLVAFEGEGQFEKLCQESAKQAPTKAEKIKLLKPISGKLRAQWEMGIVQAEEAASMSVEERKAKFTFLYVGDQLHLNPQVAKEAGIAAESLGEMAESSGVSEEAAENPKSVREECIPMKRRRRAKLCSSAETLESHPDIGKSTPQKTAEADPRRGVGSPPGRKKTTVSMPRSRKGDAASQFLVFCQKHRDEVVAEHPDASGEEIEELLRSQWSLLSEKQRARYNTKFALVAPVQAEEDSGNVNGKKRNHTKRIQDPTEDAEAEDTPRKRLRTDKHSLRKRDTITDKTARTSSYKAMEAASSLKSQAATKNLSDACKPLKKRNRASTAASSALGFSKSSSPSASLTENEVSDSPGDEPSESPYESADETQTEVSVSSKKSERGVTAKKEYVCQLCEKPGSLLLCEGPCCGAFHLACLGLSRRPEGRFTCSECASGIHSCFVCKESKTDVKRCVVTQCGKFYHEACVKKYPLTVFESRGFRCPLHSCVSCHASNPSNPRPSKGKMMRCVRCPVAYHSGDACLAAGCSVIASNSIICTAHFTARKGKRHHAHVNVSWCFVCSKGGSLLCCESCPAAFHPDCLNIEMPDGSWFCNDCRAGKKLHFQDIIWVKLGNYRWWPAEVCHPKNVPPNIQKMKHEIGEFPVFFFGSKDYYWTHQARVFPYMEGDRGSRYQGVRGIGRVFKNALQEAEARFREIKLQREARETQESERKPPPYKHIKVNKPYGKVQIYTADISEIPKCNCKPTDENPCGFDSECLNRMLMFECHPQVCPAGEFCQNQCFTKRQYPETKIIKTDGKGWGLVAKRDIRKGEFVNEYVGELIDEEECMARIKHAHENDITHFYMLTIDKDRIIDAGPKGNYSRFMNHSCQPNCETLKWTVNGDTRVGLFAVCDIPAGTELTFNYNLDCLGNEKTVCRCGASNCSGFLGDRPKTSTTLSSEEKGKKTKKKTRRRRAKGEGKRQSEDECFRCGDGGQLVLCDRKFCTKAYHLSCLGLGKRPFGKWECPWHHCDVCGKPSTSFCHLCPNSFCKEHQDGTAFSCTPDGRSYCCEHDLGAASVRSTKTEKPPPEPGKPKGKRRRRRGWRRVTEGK
HDAC3 inhib: HDAC3 deacetylase inhibitors, primary screen, biochemical, fluorescence, cell-free homogeneous. recombinant HDAC3, fluorogenic peptide/trypsin coupled. 320,000 compounds, 0.15% hits. inhibition, % at 8.3 µM. AID 2718, 2010. Histone deacetylase 3 (Homo sapiens), O15379; in the data active means inhibition above about 26%, passing the limit was not always enough
Keap1 Kelch bind: Keap1 Kelch domain binders by thermal stabilisation, dose response, biophysical, thermal shift, RT-PCR instrument, cherry-pick; delta Tm; stronger effect = higher value; 400 compounds, 8% hits; shares compounds with Keap1 Nrf2 FP; max delta Tm, degrees C; in the data active means max delta Tm above about 0.48 degrees C
Sypro dye melt: Sypro Orange dye melt without protein, dose response, artefact control for Keap1-Nrf2 interaction inhibitor project, biochemical, thermal shift counterscreen, cherry-pick | AID 651858, 2012 | Sypro Orange dye-only thermal melt, no protein, delta Tm; top dose 26 µM | shares compounds with Keap1 Nrf2 FP | delta Tm, degrees C (concentration not given with the values) | 140 tested, under 10 active;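 active means at highest dose tested, delta Tm positive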
The depositor's hits bear a star; ? = inconclusive; / = not tested or not shown.

SMILES	Casp6 inh	N-glyco inh	Keap1 Nrf2 FP	C-LANA FP	NSD2 inh	HDAC3 inhib	Keap1 Kelch bind	others
O=C(/C=C/c1ccccc1Cl)NCCCn1ccnc1	-11	2	38*	19	0	0	-0.01
O=C(Nc1ccccc1C(=O)N1CCCCCC1)c1ccc(F)cc1	0	1	35*	21	0	-13	-0.16	Sypro dye melt=-27
Cc1cccc(N2C(=O)c3cccc4c(N)ccc(c34)C2=O)c1	-19	3	75*	135*	-21	?	-0.12	Sypro dye melt=-26
O=C(NCc1ccc(Cl)cc1)c1cc(=O)[nH]c2ccccc12	-8	4	59*	2	-2	0	-0.15
CC[C@H](C)[C@H](NC(=O)OCc1ccccc1)C(=O)OCC(=O)N1CCN(c2ccc(F)cc2)CC1	1	-4	26*	13	0	/	-0.12	Sypro dye melt=-26
COc1ccc(CN(C)C[C@@H]2Oc3c(NS(C)(=O)=O)cccc3C(=O)N([C@H](C)CO)C[C@H]2C)cc1	-3	/	/	/	/	/	/
COCC(=O)Nc1ccc2c(c1)OC[C@H](C)N(CCc1ccccc1)C[C@H](C)[C@H](OC)CN(C)C2=O	1	/	/	/	/	/	/
Cc1cccc(N2C(=O)c3cccc4c(N(C)CCO)ccc(c34)C2=O)c1	/	4	12*	68*	-4	-3	-0.01
Cn1c(=O)c(NCCc2ccccc2)c2c3c(cccc31)C(=O)c1ccccc1-2	/	-2	45*	101*	-1	0	0
Cc1ccc(OC(C)C(=O)N2CCN(c3ccccn3)CC2)cc1 (stereo unspecified)	-2	1	35*	18	-2	/	-0.04
O=S(=O)(c1ccc(F)cc1)N(CCO)CC(O)Cn1c2ccccc2c2ccccc21 (stereo unspecified)	/	-1	-3	-1	-2	-4	/
Cn1ccnc1Sc1cc(NCCCO)c([N+](=O)[O-])c2nonc12	4	12	13*	1	10	0	-0.01
C(=N\Nc1nc2ccccc2[nH]1)/c1ccccn1	-2	-20	-6	-1	-6	/	/
COc1ccc(C2OC34CCCCC3C(C#N)(C#N)C2(C#N)C(=N)O4)cc1 (stereo unspecified)	/	0	22*	45	0	-25	-0.08	Sypro dye melt=-27
C[C@H](CO)N1C[C@H](C)[C@@H](CN(C)S(C)(=O)=O)Oc2c(NC(=O)C3CCOCC3)cccc2C1=O	-2	/	/	/	/	/	/
O=C(C1=C(O)C(=O)N(c2nccs2)C1c1ccccc1)c1cc2ccccc2o1 (stereo unspecified)	1	0	42*	37	0	7	-0.1
Cc1ccc(C2C3CN(C(C)C)CC=C3C(C#N)=C(N)C2(C#N)C#N)cc1 (stereo unspecified)	/	-1	23*	41	/	-19	0.02
CCC1OC23CCCCC2C(C#N)(C(=N)O3)C1(C#N)C#N (stereo unspecified)	/	1	27*	55	/	-15	-0.08	Sypro dye melt=-31
CC(=O)Nc1cccc2cc(O)ccc12	12	4	1	3	2	/	/
Cc1ccc(NS(=O)(=O)c2ccc3c(c2)n(C)c(=O)n3C)c(C)c1	3	10	1	-2	0	0	/
CCN(CC)CCCN(Cc1cc2cc(OC)ccc2[nH]c1=O)C(=O)Nc1ccccc1	/	/	/	/	/	-7	/
COc1cc(C2CC(=O)N3CN(c4ccccc4C)CSC3=C2C#N)cc(OC)c1OC (stereo unspecified)	/	/	/	/	/	-2	/
COc1ccc(CN(C)C[C@H]2OCCCC[C@@H](C)Oc3ccc(NS(=O)(=O)c4ccc(Cl)cc4)cc3C(=O)N([C@@H](C)CO)C[C@H]2C)cc1	0	/	/	/	/	/	/
CCCN(CCC)S(=O)(=O)c1ccc(C(=O)OCCN2C(=O)c3cccc4c(N5CCOCC5)ccc(c34)C2=O)cc1	/	-4	39*	64	/	/	-0.08	Sypro dye melt=-4
CO[C@H]1CN(C)C(=O)c2ccc(NS(=O)(=O)c3ccc(C)cc3)cc2OC[C@@H](C)NC[C@@H]1C	-1	/	/	/	/	/	/
SMILES	Casp6 inh	N-glyco inh	Keap1 Nrf2 FP	C-LANA FP	NSD2 inh	HDAC3 inhib	Keap1 Kelch bind	others
C[C@@H]1CN([C@H](C)CO)S(=O)(=O)c2ccc(C#CC3CC3)cc2O[C@@H]1CN(C)C(=O)CN(C)C	-1	/	/	/	/	/	/
CO[C@@H]1CN(C)C(=O)c2ccc(NC(=O)C3CCCCC3)cc2OC[C@H](C)N(C)C[C@@H]1C	-6	/	/	/	/	/	/
O=C1c2cccc(O)c2C(=O)c2c(O)cccc21	/	/	/	/	/	-6	/
COc1cc(CO)ccc1Oc1nc2ccccc2n2cnnc12	-1	1	31*	26	-1	-4	-0.19
COc1cccc(C(=O)Nc2ccc3c(c2)OC[C@@H](C)N(C(=O)C2CCCC2)C[C@H](C)[C@H](OC)CN(C)C3=O)c1	1	/	/	/	/	/	/
COc1ccc(/C=N/N=C2/CC(C)(C)Cc3n[nH]c(=O)cc32)cc1	14	5	13*	26	37	1	-0.17
C[C@@H]1CN([C@H](C)CO)C(=O)c2cc(C#C[C@@H](C)O)cnc2O[C@@H]1CN(C)Cc1ccc(-c2ccccc2)cc1	2	/	/	/	/	/	/
O=C1C(Cl)=C(NS(=O)(=O)c2ccc([N+](=O)[O-])cc2)C(=O)c2ccccc21	18	10	20*	-2	-110	-1	0.76*
O=C(C[C@H]1C=C[C@@H](NC(=O)CN2CCOCC2)[C@@H](CO)O1)NCCc1ccccc1	2	/	/	/	/	/	/
CCOC(=O)/C(=C\c1cccnc1)C(=O)c1cc(C(C)=O)c(Nc2ccccc2)s1	/	-20	-6	1	/	8	/
O=C([C@@H]1[C@@H](CO)[C@@H]2Cn3c(ccc(C4=CCCCC4)c3=O)[C@@H]2N1Cc1nccs1)N1CCOCC1	0	/	/	/	/	/	/
O=C([C@@H]1[C@@H](CO)[C@@H]2Cn3c(cccc3=O)[C@H]1N2CC1CCCC1)N1CCc2ccccc2C1	1	/	/	/	/	/	/
Cc1oc2cc(O)ccc2c(=O)c1-c1nncn1-c1ccccc1	-1	1	25*	49	8	/	0.11	Sypro dye melt=-22
O=C(NC[C@@H]1CC[C@H]2[C@H](CN2Cc2ccccc2F)O1)C1CC1	0	/	/	/	/	/	/
C[C@H]1CN([C@@H](C)CO)C(=O)c2cc(/C=C/c3ccccc3)cnc2O[C@@H]1CN(C)C(=O)CN1CCOCC1	-1	/	/	/	/	/	/
